# Source: PubChem
# ELG1 DNA repair – inhibitors of ELG1-dependent DNA repair in HEK293T cells. HEK293T ELG1-luciferase reporter, luminescence, 16 h; DNA damage induced by 5-fluorouridine. Potency, µM (doses to about 46.1 µM), most hits filed as inhibitors. 2.3% of 330,000 active; note: nearly all actives have a fitted effect of over 55% in size
#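 Cells (2,000 per well) received 5-fluorouridine plus test compound or DMSO and were incubated 16 hr at 37 °C, 5% CO2. Luciferase activity was read by luminescence 30 min after ONE-Glo addition; signal suppression marked inhibition of damage-induced ELG1 function.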
# SMN2 splice enh – increases expression of the SMN2 splice variant; HEK293 SMN2-luciferase splicing reporter, luminescence, 30-36 h; Potency, µM (titrated, usually from 46.1 µM), actives largely listed as activators; 2.8% of 210,000 active; AID 1458; note: nearly all actives have a fitted effect of over 55% in size
#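 HEK293 cells carry an SMN2 […]–luciferase reporter in which exon 7 inclusion puts luciferase in frame. Cells were plated 10-12 h before compound addition, then incubated 30-36 h at 37C. ONE-Glo luminescence was read; sodium butyrate at 4.5 mM final served as control.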
# FLuc counter – firefly luciferase modulation, counter-screen for miR-21 project; Potency, µM (highest dose often 57.5 µM), actives largely listed as inhibitors; P08659; AID 588342; 6.9% of 360,000 active; purified FLuc, Km substrates, luminescence inhibition; note: nearly all actives have a fitted effect of over 55% in size
# Target sequence (P08659 whole entry, looked up): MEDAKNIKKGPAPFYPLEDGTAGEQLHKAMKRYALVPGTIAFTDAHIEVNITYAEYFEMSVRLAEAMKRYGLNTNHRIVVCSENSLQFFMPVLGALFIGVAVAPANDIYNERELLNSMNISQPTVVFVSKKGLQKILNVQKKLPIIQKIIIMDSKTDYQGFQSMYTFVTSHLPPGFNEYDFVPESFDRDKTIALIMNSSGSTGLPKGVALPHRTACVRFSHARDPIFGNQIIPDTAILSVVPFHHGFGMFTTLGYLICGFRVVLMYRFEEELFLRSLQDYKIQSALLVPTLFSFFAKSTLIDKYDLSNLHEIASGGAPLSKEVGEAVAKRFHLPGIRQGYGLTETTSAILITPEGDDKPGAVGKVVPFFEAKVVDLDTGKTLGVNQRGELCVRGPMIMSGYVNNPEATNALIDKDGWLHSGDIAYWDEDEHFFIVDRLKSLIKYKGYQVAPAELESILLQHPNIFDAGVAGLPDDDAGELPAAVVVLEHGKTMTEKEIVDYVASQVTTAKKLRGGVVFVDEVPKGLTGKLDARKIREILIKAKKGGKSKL
#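 Biochemical qHTS of compounds, final roughly 60 µM downward over six points, against 10 nM purified firefly luciferase using Km concentrations of substrates (10 uM D-luciferin, 10 uM ATP) in Tris acetate pH 7.5 buffer; luminescence output.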
# ELG1 genotoxic – inducers of genotoxicity in HEK293T ELG1-luciferase cells; HEK293T ELG1-luciferase reporter, luminescence, 16 h; Potency, µM (top dose mostly 46 µM), actives largely listed as activators; 1.3% of 330,000 active; AID 504466; note: nearly all actives have a fitted effect of over 60% in size
#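 Cells (2,000/well) expressing the ELG1-luciferase fusion are dosed by pin tool and kept 16 hr at 37 °C, 5% CO2. Signal comes from ONE-Glo luciferase reagent after 30 min at room temperature.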
# NPC1 promoter act – activators of NPC1 promoter; Huh7 NPC1 promoter luciferase reporter, 24 h; Potency, µM (doses to about 9.22 µM), usual class: activators; 2.4% of 320,000 active; note: nearly all actives have a fitted effect of over 60% in size
#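 Huh7 reporter cells (NPC1 promoter driving luciferase) are dosed with compound for 24 h at 37 °C, 5% CO2; luciferase detection reagent is then added and luminescence measured after 10 min at ambient temperature.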
# Rab9 promoter act – Rab9 promoter activation. 2.8% of 320,000 active. AID 485297. Huh7 Rab9 promoter-luciferase reporter, luminescence, 24 h. Potency, µM (titrated, usually from 9.22 µM), most hits filed as activators; note: nearly all actives have a fitted effect of over 60% in size
#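 Huh7 cells stably carrying Rab9 promoter–luciferase reporter, plated 1500 cells/well, compound added after 2 h and incubated 24 h at 37 °C; luciferase luminescence then read after 10 min with detection reagent.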
# Numbers stand for hits; 0 = inactive; ? = inconclusive; - = no result shown; [ ] = remark or other dose. An excerpt weighted towards active compounds, which were near 9.2% of everything screened. Calls come from the whole dose curve; as a rule, active = well fitted curve in the direction sought with a large enough effect; inconclusive = small, poorly fitted or top-dose-only effect, or another doubt; inactive = no such curve, though single readings can be large; an effect the other way counts as inactive or inconclusive.
SMILES,ELG1 DNA repair,SMN2 splice enh,FLuc counter,ELG1 genotoxic,NPC1 promoter act,Rab9 promoter act
O=C(O)c1ccccc1OCc1nc2ccccc2s1,?,-,3.79µM,?,?,0
Cc1noc(/C=C/c2ccccn2)c1[N+](=O)[O-],18.3µM,-,?,0,0,0
Cc1cc2c(c(C)c1CCO)C(=O)[C@H](C)C2,0,-,-,0,-,-
CCCn1c(C)cc(C(=O)CN2C(=O)c3cccc(N)c3C2=O)c1C,?,?,2.69µM,?,2.82µM,3.16µM
C=CCn1cccc(C(=O)Nc2ccc(OC)c(OC)c2)c1=O,0,0,?,0,0,0
CCS(=O)(=O)c1nn2c(N)c(/C=C3/C=CC(=O)C(OC)=C3)c(=O)nc2s1,0,0[1.84 µM],?,0,0,0
C/C(=N\NC(=O)COc1ccccc1-c1ccccc1)c1ccc(O)cc1O,23µM,-,0,0,0,0
CCN(CC(=O)Nc1ccc2c(c1)OCCO2)CC(=O)Nc1ccc(C)c([N+](=O)[O-])c1,?,-,-,0,-,-
Cc1cc2nc(-c3ccc(=O)[nH]c3)n(Cc3ccccc3)c2cc1C,?,-,15.1µM,?,0,0
O=C(COC(=O)CC1CC2CCC1C2)NCc1ccc(F)cc1 (stereo unspecified),?,-,-,0,-,-
CC(=O)c1cc2c(cc1N/C(=N/S(=O)(=O)c1ccc(Cl)cc1)c1ccc(F)cc1)OCO2,-,-,0,-,-,-
CCc1noc(C)c1C(=O)OC(C)C(=O)Nc1ccc(Cl)cn1 (stereo unspecified),0,-,0,0,0,0
CCOC(=O)c1c(S(=O)(=O)N2CCC(C(=O)Nc3ccccc3OC)CC2)c(C)n(CC)c1C,-,-,0,-,-,-
COC(=O)[C@H]1C2CC3c4[nH]c5ccccc5c4CCN3CC2CC[C@@H]1O (stereo partly specified),-,0,-,-,-,-
CC(=O)Nc1cccc(NC(=O)c2ccc3[nH]c(C)c(C)c3c2)c1,?,-,11µM,0,0,0
CCc1ccc(C(=O)COC(=O)c2cncc(Br)c2)cc1,?,0,15.1µM,0,0,0
Oc1ccc(NC(=S)N=Nc2c(O)[nH]c3ccc(Br)cc23)cc1,16.4µM,0,0,0,0,0
COc1ccc(OC)c(/C=C2\SC(N3CCCC(C)C3)=NC2=O)c1 (stereo unspecified),?,-,?,0,0,0
COc1ccc(-c2cc(-c3cc(OC)ccc3O)[nH]n2)cc1,?,?,24µM,9.2µM,?,?
CC1CCc2sc(C(=O)NNC(=S)NC3CC3)cc2C1 (stereo unspecified),?,-,0,0,?,1.1µM
O=C(CSc1nc2ccccc2nc1Cc1ccccc1)Nc1ccccc1C(F)(F)F,-,-,0,-,-,-
CCOc1cc(OCC)cc(C(=O)Nc2cccc(-c3nc4ccccc4[nH]3)c2)c1,-,0,0,-,-,-
O=C(CSc1ccc(-c2ccco2)nn1)NCc1ccc(F)cc1,0,0,0,0,0,0
O=c1c2ccc([N+](=O)[O-])cc2ncn1CCOc1cccc(Br)c1,18.3µM,0,0,0,0,0
CCn1cc(Cl)c(C(=O)Nc2ccc(OC)c(OC)c2)n1,0,0,15.1µM,0,0,?
SMILES,ELG1 DNA repair,SMN2 splice enh,FLuc counter,ELG1 genotoxic,NPC1 promoter act,Rab9 promoter act
O=C(COc1ccc(S(=O)(=O)N2CCCC2)cc1Cl)NCc1cccnc1,0,-,0,0,0,0
O=C(Nc1ccc(-c2cnco2)cc1)c1ccccc1,?,-,?,?,3.2µM,2.5µM
Cc1ccc(NC(=O)C2=CC=CN3CCS(=O)(=O)N=C23)cc1,?,-,?,0,0,0
CCn1cc(C(=O)NC2CCC(C)CC2)c(=O)c2cc(S(=O)(=O)N3CCCCC3)ccc21 (stereo unspecified),?,13µM,21µM,0,?,?
O=C(Nc1ccc(Cl)cc1Cl)NC1CCCC1,?,0,0,0,0,?
Cc1cc(F)ccc1NC(=O)c1csc2c1CCC(C)C2 (stereo unspecified),-,6.31µM,?,-,-,-
Cc1ccc(OCC(=O)OCC(=O)NC2CC2)cc1C,0,-,-,0,0,0
CC(C)CC(=O)Nc1cc2nn(-c3ccccc3)nc2cc1Cl,?,?,1.51µM,4.61µM,1.78µM,1.41µM
Cc1cc(C(=O)COc2cccnc2[N+](=O)[O-])c(C)n1Cc1ccco1,0,0,?,0,0,0
COc1ccc(-c2ccc(SCC(=O)NC3CCCC3)nn2)cc1OC,?,-,15.1µM,0,0,0
COC(=O)c1sccc1NC(=O)/C=C/c1ccc(Cl)cc1Cl,?,11µM,?,?,?,?
Cc1cccc(-c2nnc(SCCC(=O)O)o2)c1,-,0,11µM,-,-,-
Fc1ccccc1-c1csc(-c2cccnc2)n1,?,-,15µM,?,?,?
CCOC(=O)N1CCC2(CC1)OC(=O)C(C)=C2C(=O)NCc1cccc(OC)c1,-,-,0,-,-,-
Cc1ccccc1-c1nc2c(c(SCc3cccc(Cl)c3)n1)Cc1c(CO)cnc(C)c1O2,-,-,0,-,-,-
CCOC(=O)c1cc(-c2ccco2)nc2c1c(C)nn2-c1ccccc1,?,0,0,0,0,0
CCCCOc1ccc(C2=CSC3=NCCN23)cc1[N+](=O)[O-],0,-,0,0,0,0
O=c1c2ccccc2nc(/C=C/c2ccc(Br)cc2)n1CCCO,0,-,?,0,0,0
O=C1c2ccccc2CN1CCSC(=S)N1CCOCC1,?,13µM,12µM,?,3.5µM,3.5µM
COc1cccc(CN(C)C(=O)CCN(c2ccccc2)S(=O)(=O)c2ccc(C)cc2)c1OC,?,-,0,0,0,0
Cn1c(C(=O)Nc2ccc3c(c2)OCO3)cc2sccc21,?,12.6µM,3.38µM,?,1.41µM,1.58µM
N#Cc1c(-n2ncnc2-c2ccc(Br)cc2)sc2c1CCCCC2,-,0,1.2µM,-,-,-
COc1cc(-c2nc(Cn3nnc(C(=O)Nc4ccccc4C)c3C)c(C)o2)cc(OC)c1OC,-,0,0,-,-,-
O=C(NC(=S)N1CCN(c2ccccc2)CC1)c1ccc(S(=O)(=O)N2CCOCC2)cc1,18µM,-,0,0,0,0
COc1cccc(N2C(=O)Nc3ccc(Br)cc3C2(O)C(=O)NCCCOC(C)C)c1 (stereo unspecified),0,-,0,0,0,0
O=C(N/N=C/c1ccc(OC(=O)c2ccccc2Cl)cc1)c1ccccn1,?,-,1.5µM,8.2µM,2.8µM,?
CCCCN(C(=O)c1ccc2c(c1)OCO2)C1CCS(=O)(=O)C1 (stereo unspecified),0,-,0,0,0,0
COc1cccc(/C=N/NC(=O)CNC(=O)c2ccc3c(c2)OCCO3)c1O,?,0,0,0,0,0
CCCCN(CC)C(=O)c1cc2cc3ccc(OC)cc3nc2o1,?,0,15.1µM,0,?,?
